Assay outcomes: PubChem BioAssay, National Center for Advancing Translational Sciences (NCATS)
TbPYK inhibitor: blocks Trypanosoma brucei pyruvate kinase. Q57TT1. TbPYK enzyme, Kinase-Glo Plus ATP luminescence, 45 min. Potency, µM (highest dose often 76.8 µM), hits mostly inhibitors. hit rate 0.12% among 410,000; also: nearly all actives have a fitted effect of over 50% in size
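Quantitative HTS: titrated library compounds versus trypanosomal pyruvate kinase in TEA buffer (pH 7.2) containing KCl, MgCl2, BSA and Tween-20. Reactions were initiated with ADP, 130 uM final. Kinase-Glo Plus luminescence was read after 45 min at RT.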
AmpC no deterg: AmpC beta-lactamase inhibition without detergent; P00811; AID 485341; Potency, µM (series often up to 57.1 µM), most hits filed as inhibitors; AmpC nitrocefin hydrolysis, absorbance 480 nm, 0.0001% Triton; hit rate 0.52% among 330,000; also: nearly all actives have a fitted effect of over 20% in size
Target sequence (P00811 whole entry, looked up): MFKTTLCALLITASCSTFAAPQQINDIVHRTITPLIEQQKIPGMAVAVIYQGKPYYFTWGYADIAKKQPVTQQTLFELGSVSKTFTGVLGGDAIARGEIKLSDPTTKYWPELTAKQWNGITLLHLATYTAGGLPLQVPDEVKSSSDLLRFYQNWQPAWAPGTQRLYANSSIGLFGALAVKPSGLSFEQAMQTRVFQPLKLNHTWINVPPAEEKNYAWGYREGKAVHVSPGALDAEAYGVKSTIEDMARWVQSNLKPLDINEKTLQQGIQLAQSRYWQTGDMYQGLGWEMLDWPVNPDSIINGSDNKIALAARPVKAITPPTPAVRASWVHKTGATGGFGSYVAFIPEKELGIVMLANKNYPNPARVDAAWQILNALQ
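20 mM phosphate pH 7.0 + 0.01% (detergent screen) or 0.0001% Triton X-100; 5.3 nM AmpC reagent; cpd preinc 15 min RT; nitrocefin (800 uM stock) to start; A480 q20 s × 4 min; Activity was normalised to no-enzyme and no-compound control wells.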
AmpC inh detg: AmpC beta-lactamase inhibition with detergent present; hit rate 0.041% among 370,000; P00811; Potency, µM (highest dose often 114 µM), actives largely listed as inhibitors; AmpC hydrolysis of nitrocefin, absorbance 480 nm, 0.01% Triton; also: nearly all actives have a fitted effect of over 25% in size
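20 mM phosphate pH 7.0 + 0.01% (detergent screen) or 0.0001% Triton X-100; 5.3 nM AmpC reagent; cpd preinc 15 min RT; nitrocefin (800 uM stock) to start; A480 q20 s × 4 min; Activity was normalised to no-enzyme and no-compound control wells.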
Sm TGR inh: blocks Schistosoma mansoni thioredoxin glutathione reductase. Q962Y6. purified TGR, DTNB reduction, TNB absorbance 405 nm. Potency, µM (series often up to 114 µM), actives largely listed as inhibitors. hit rate 3% among 360,000. AID 485364; also: nearly all actives have a fitted effect of over 60% in size
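TGR 20 nM + NADPH 100 uM (dispensed conc.), cpd preinc 15 min RT; start with NADPH (500 uM addition) then DTNB (15 mM addition). Kinetic TNB absorbance, 405 nm filter. Four-parameter Hill fit across titration.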
SARS PLP yeast: inhibitors of SARS-CoV papain-like protease in yeast. S. cerevisiae expressing SARS-CoV PLpro, growth rescue. hit rate 0.19% among 330,000. Potency, µM (top dose mostly 32.9 µM), usual class: activators; calls by dose curve; also: nearly all actives have a fitted effect of over 55% in size
RE007 growth inh: less growth of the S. pombe RE007 Vpr strain | S. pombe RE007 Vpr strain, BacTiter-Glo ATP luminescence, 24 h | AID 651644 | hit rate 0.21% among 360,000 | Potency, µM (titrated, usually from 92.2 µM), usual class: inhibitors; active = well fitted falling curve with a large enough effect; inconclusive = small, poorly fitted or top-dose-only effect; inactive = no such curve, though single readings can be large or run the other way; also: nearly all actives have a fitted effect of over 50% in size
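Fission yeast strain RE007, carrying one chromosomally integrated HIV-1 vpr copy, was seeded at OD 0.01 in PMG+AL medium with 23 nL pinned compound. After 24 h at 30 °C and 99% humidity, viability was read by BacTiter-Glo luminescence.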
Of the large screens only hits and unclear results are named; the others gave an inactive call. In the library only some 3.3% were active in any assay of this set; here they are far more common. Unless noted, calls follow the shape of the dose curve; as a rule, active = well fitted curve in the direction sought with a large enough effect; inconclusive = small, poorly fitted or top-dose-only effect, or another doubt; inactive = no such curve, though single readings can be large; an effect the other way counts as inactive or inconclusive.

CN(C)C(=O)COc1ccc(S(=O)(=O)c2ccc(OCC(=O)N(C)C)cc2)cc1	Sm TGR inh 79.4µM
Cc1cccn2c(=O)c(C(=O)N3CCN(c4ccc(Cl)cc4)CC3)cnc12	none (no result: AmpC no deterg, SARS PLP yeast, RE007 growth inh)
Cc1noc(-c2ccccc2OCC(=O)Nc2ccccc2[N+](=O)[O-])n1	none (no result: AmpC no deterg, SARS PLP yeast, RE007 growth inh)
CN(C(=O)CCl)C1CCCc2ccccc21 (stereo not drawn)	Sm TGR inh 11.2µM
O=C(C=Cc1ccco1)N1CCOCC1	none (no result: AmpC no deterg, AmpC inh detg, Sm TGR inh, SARS PLP yeast)
Fc1cccc(Cl)c1C1Nc2cccc3cccc(c23)N1	Sm TGR inh inconclusive
COc1ccc(-c2nc(CS(=O)CC(=O)NCc3ccc4c(c3)OCO4)c(C)o2)cc1OC (stereo not drawn)	Sm TGR inh 39.8µM
CCOC(=O)/C=C1\CC(C(=O)OCC)Oc2ccccc21 (stereo not drawn)	none (no result: AmpC inh detg, Sm TGR inh)
CCc1ccccc1N1CSC2=C(C#N)C(c3cc(OC)c(OC)cc3OC)CC(=O)N2C1 (stereo not drawn)	TbPYK inhibitor 10µM, Sm TGR inh 6.31µM
Cc1cccc(-c2nc(=S)c3c(n2Cc2ccco2)CCCC3)c1	AmpC inh detg inconclusive, Sm TGR inh 20µM
O=[N+]([O-])c1cc(/C=N\Nc2nc(-c3ccccc3)cs2)ccc1O	AmpC no deterg 25µM
O=C(NCc1cccs1)C(Cc1ccccc1)n1cccc1 (stereo not drawn)	Sm TGR inh 39.8µM
Cc1ccccc1NC(=S)c1nc2ccccc2[nH]1	RE007 growth inh inconclusive (no result: SARS PLP yeast)
COc1ccc2c(c1)NC(c1cc(Cl)cc(Cl)c1O)c1cccn1-2 (stereo not drawn)	none
COc1ccccc1N1CCN(C2CC(=O)N(c3cccc(Cl)c3)C2=O)CC1 (stereo not drawn)	AmpC inh detg inconclusive, Sm TGR inh 39.8µM, RE007 growth inh inconclusive
COc1cc(/C=C/CN2CCC(Oc3ccc(C(=O)N4CCCC4)cc3)CC2)ccc1O	AmpC inh detg inconclusive, Sm TGR inh 18µM
O=C(Nc1ccc2nc(SCC(=O)N3CCCC3)sc2c1)c1ccccc1F	none (no result: AmpC no deterg, SARS PLP yeast, RE007 growth inh)
CN(C)/C=C1/C=C(c2ccccc2)OC1=O	AmpC inh detg inconclusive, Sm TGR inh 31.6µM
N#CC1(NC(=O)COC(=O)c2cc(O)c3ccccc3c2O)CCCCC1	TbPYK inhibitor 28µM, Sm TGR inh 22µM, RE007 growth inh inconclusive
CCOC(=O)c1c(S(=O)(=O)NCC(=O)Nc2ccc(C(C)=O)cc2)c(C)n(C)c1C	none (no result: AmpC no deterg, SARS PLP yeast, RE007 growth inh)
C/C(=N/NC(=O)c1cc2ccccc2cc1O)c1ccco1	AmpC no deterg 25µM
CCOc1ccc(C2C(C(=O)Nc3ccccc3C)=C(C)Nc3nnnn32)cc1 (stereo not drawn)	none (no result: AmpC no deterg, SARS PLP yeast, RE007 growth inh)
CCN(CCCNC(=O)c1nn(-c2ccc(C)cc2)c(=O)c2c1c1ccccc1n2C)c1ccccc1	none (no result: AmpC no deterg, SARS PLP yeast, RE007 growth inh)
O=S(=O)(c1ccccc1)c1nnn2c1nc(NCc1ccccc1)c1cc(Cl)ccc12	AmpC inh detg inconclusive (no result: AmpC no deterg, SARS PLP yeast, RE007 growth inh)
Clc1cccc(Cl)c1C1Nc2cccc3cccc(c23)N1	Sm TGR inh 3.2µM
CCN1CCC(N(Cc2cccc(OC)c2)C(=O)Nc2cccc(C(F)(F)F)c2)CC1	none (no result: AmpC no deterg, SARS PLP yeast, RE007 growth inh)
O=C(O)CCc1ccc(-c2ccccc2)n1NC(=O)c1ccco1	Sm TGR inh inconclusive
Cc1cc(/C=C(\C#N)C(=O)NC2CC2)c(C)[nH]1	none
Cc1ccc(N/N=C/c2c(O)n(-c3ccccc3)c(=O)[nH]c2=O)cc1	Sm TGR inh 17.8µM
COC(=O)c1ccccc1NC(=O)Cc1nc(-c2ccc(OC)cc2)no1	none (no result: AmpC no deterg, SARS PLP yeast, RE007 growth inh)
C=C1CCN(C(Cc2ccccc2)C(=O)OC)S(=O)(=O)c2ccc(F)cc21 (stereo not drawn)	Sm TGR inh 22µM
CN(C)C/C(Cl)=C(\Cl)c1ccccc1	AmpC inh detg inconclusive, Sm TGR inh 20µM
Cc1ccc(-c2nc3ccc(NS(=O)(=O)c4ccccc4)cc3[nH]2)o1	Sm TGR inh 35µM
O=C(Cn1c(=O)nc(-c2ccccc2)c2cc(Cl)ccc21)NCc1ccccc1	none (no result: AmpC no deterg, SARS PLP yeast, RE007 growth inh)
O=C(Nc1ncccn1)c1cc([N+](=O)[O-])cc([N+](=O)[O-])c1	none
Cn1cnc([N+](=O)[O-])c1Oc1ccc2ccccc2c1	Sm TGR inh 14µM
Nc1nn(S(=O)(=O)c2cccc3nsnc23)cc1-c1ccc(Br)cc1	AmpC no deterg 20µM, AmpC inh detg inconclusive
COC(=O)C1CCN(C2=C(NS(=O)(=O)c3ccc(Cl)cc3)C(=O)c3ccccc3C2=O)CC1	Sm TGR inh inconclusive
